# Measured values reported in the supplement of paper PMC6555819.
# Tested on: THRa homodimer (NR concentration 90 nM)
# Experiment: PBM binding z-score (relative to random genomic background probes); higher = stronger binding; sequences stand for … in GC…GCGATTGACAGCGTAGAATGAAGG
# In short: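 Regression normalization was applied to scanned fluorescence from custom Agilent 4×180K protein-binding microarrays. Before scanning, arrays were incubated 1 h with ligand-free nuclear receptor dimers, and binding was detected with antibodies against each partner (one per run). Binding z-scores use the random background probes as reference.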
row,Sequence,PBM binding z-score
1,CCGAGTAGGTTATGGGGCATTAAGGCAACGGTGA,0.598
2,CCAGACAGGTGAGTAGGTAACTCAGCCTCGATTA,0.159
3,CCTATTTGGTCAAGGTCACACACGCTATAGGTAC,4.49
4,TCTATTAGTTGATTACGGCAACCGAAACAGCGGA,0.312
5,ATATGTACGTTACATCCGGGTCATTCAGGCTATG,2.93
6,CCTTACGGGTCACTCCAGGTTATAGTATCGGAGT,0.63
7,TCTTGTAGATCAAGCAGGTTTAGAAAGCCTGAGT,-0.583
8,CGTCCAAGTTCAATGCTAGGTCAGTGAAAGCATT,1.21
9,AGAACGAGGGCAATGAGTTGAGAGCACGGGTGGC,-0.211
10,CGTCCAAGGTCAAGGTCAGAGAAAGAGACTCGAA,3.41
11,ATCGAAAGGTCGTGAGGTGAGTATGCAGAAAGGC,1.71
12,TCGAGTAGGTTACCAATGGGGCATTCTGCTTTCT,-0.884
13,CCTTTCGGGTCACGAGGTTATAGCACGACGAGCG,3.83
14,ACAGACAGGTGAGTGAAGGAAACTCAGCTGGACG,-0.967
15,CTACCCAGGTGAACAAGGTCGTTGATTACTATTC,1.87
16,CCTAGTTGGTCAAGGTCACACTCGCTATAGGTAC,4.03
17,CAAACTAGGTCAAGGTCAAACTCGGTTTGTGCCA,3.95
18,ACTAGCAGGCCAAGATTGGGTCACTCAAACAAAG,0.533
19,CCTACTGGGCCAAGGTCCTTGATCAGTCAAAGCA,-0.503
20,GCGACTGGGGCAATGCAGGTTACCATAAGGTTGG,-0.0652
21,TCTTGTAGATCAAAAGAGGTTAAGAAAGTGCGCT,-0.614
22,CCAGACAGGTGAAAGGTAAATCAGTCTGGTACGC,-0.308
